Test results as given in PubChem BioAssay.
Where “and” joins values, the source holds several entries; their conditions need not be identical. Equal entries are not always repeated. Calls of active or inactive are those of the source.

Assays:
[1] = binders of probe aFSTL3 on microarray, primary screen, stem cell growth factor project, biochemical, small-molecule microarray, fluorescence 635/667 (AID 1064); conditions: higher = more signal;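 note: measures binding of the biotinylated anti-FSTL3 antibody to printed compounds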
[2] = binders from COS7 lysate, DM2A8 probe, primary screen, torsin A project, cell lysate, small-molecule microarray, fluorescence 635/667 (AID 1065); conditions: higher = more signal, COS7 lysate expressing mutant human TOR1A
[3] = binders of probe aFGF2 on microarray, primary screen, stem cell growth factor project, biochemical, small-molecule microarray, fluorescence 635/667 (AID 1067); conditions: higher = more signal;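 note: measures binding of biotinylated aFGF2 protein to printed compounds on slides; z-score merges feature fluorescence and signal-to-noise across triplicate slides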
[4] = binders of probe aFGF10 on microarray, primary screen, stem cell growth factor project, biochemical, small-molecule microarray, fluorescence 635/667 (AID 1071); conditions: higher = more signal;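 note: score merges 667 nm spot intensity and signal to noise from triplicate slides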
[5] = target: Neurogenic locus notch homolog protein 2 (Homo sapiens) (UniProt Q04721); assay: Notch2 binders on small-molecule microarrays, primary screen, biochemical, small-molecule microarray, 635 nm fluorescence, stem cell growth factors (AID 1073); conditions: Notch2 binding, higher = more signal
[6] = target: Pro-neuregulin-1, membrane-bound isoform (Homo sapiens) (UniProt Q02297); assay: NRG1 binders on small-molecule microarrays, primary screen, psychiatric disease protein project, biochemical, small-molecule microarray, fluorescence 635/667 (AID 1075); conditions: NRG1 binding, 635 nm fluorescence, higher = more signal;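 note: score combines 667 nm spot fluorescence with signal to noise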
[7] = test system: Neuregulin-1 EGF-like domain; assay: binders of neuregulin-1 EGF-like domain, primary screen, biochemical, small-molecule microarray, 635 nm fluorescence (AID 1081); conditions: small-molecule microarray binding, higher = more signal;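 note: binding of the protein to compounds printed on small-molecule microarray slides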
[8] = FRG1 promoter luciferase signal modulators, primary screen, FRG1 inhibition for FSHD, cell-based, C2C12 myotubes, firefly/Renilla luciferase, luminescence (AID 1084); conditions: higher = more signal, called active from +8 up or from −8 down
[9] = binders of probe aFST on microarray, primary screen, stem cell growth factor project, biochemical, small-molecule microarray, fluorescence 635/667 (AID 1086); conditions: higher = more signal;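 note: score merges 667 nm fluorescence with signal-to-noise of each printed compound spot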
[10] = binders of probe aHhip on microarray, primary screen, stem cell growth factor project, biochemical, small-molecule microarray, fluorescence 635/667 (AID 1087); conditions: higher = more signal;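 note: score merges spot fluorescence at 667nm with spot signal to noise ratio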
[11] = test system: PRMT1 (protein arginine N-methyltransferase 1); assay: PRMT1 binders on small-molecule microarrays, primary screen, biochemical, small-molecule microarray, 635 nm fluorescence (AID 1088); conditions: small-molecule microarray binding, higher = more signal;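 note: binding of Prmt1 protein to compounds spotted on small-molecule microarray slides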
[12] = yeast growth modulation, basal conditions, primary screen, YJM789 clinical isolate, OD600, 24 h (AID 1089);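 note: growth of clinical yeast isolate S. cerevisiae YJM 789 seeded 1000 cells per well; test concentration not given here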; conditions: S. cerevisiae YJM789 growth, higher = more signal, called active from +8 up or from −8 down
[13] = fission yeast growth modulation, primary screen, strain 972, OD600, 24 h, no modulator (AID 1090);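 note: basal condition with compound alone and no growth modifier present; test concentration not given here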; conditions: S. pombe 972 growth, higher = more signal, called active from +8 up or from −8 down
[14] = S. cerevisiae growth modulation with rapamycin, primary screen, strain BY4716, OD600, 96 h (AID 1091); conditions: higher = more signal, called active from +8 up or from −8 down; note: test concentration not given here
[15] = target: Torsin-1A-interacting protein 2 (Homo sapiens) (UniProt Q8NFQ8); assay: LULL1 binders on small-molecule microarray, primary screen, cell lysate, human LULL1 lysate, 635/667 nm fluorescence (AID 1092); conditions: hLULL1 lysate binding, 635 nm fluorescence, higher = more signal;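 note: probe is lysate of COS7 cells overexpressing human LULL1; score merges per-feature 667 nm fluorescence with signal-to-noise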
[16] = E. coli growth modulation, two-sided OD650, primary screen, E. coli filamentation project, strain DRC41, 24 h (AID 1093); conditions: OD650, 24 h, higher = more signal, called active from +8 up or from −8 down;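 note: MC1000 strain lacking acrAB efflux and sulA so SOS filamentation is blocked; test concentration not given here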
[17] = small-molecule microarray binders of probe aLefty2, primary screen, biochemical, biotinylated probe, 635/667 nm fluorescence (AID 1094); conditions: higher = more signal;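 note: score merges spot fluorescence near 667 nm with spot signal-to-noise ratio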
[18] = test system: Noggin (protein binding on small-molecule microarray); assay: Noggin binders on small-molecule microarray, primary screen, biochemical, 635/667 nm fluorescence (AID 1095); conditions: 635 nm fluorescence, higher = more signal;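 note: score merges 667 nm feature fluorescence with signal to noise over triplicate slides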
[19] = target: Neurogenic locus notch homolog protein 3 (Homo sapiens) (UniProt Q9UM47); assay: NOTCH3 binders on small-molecule microarray, primary screen, biochemical, 635/667 nm fluorescence (AID 1096); conditions: NOTCH3 binding, 635 nm fluorescence, higher = more signal
[20] = small-molecule microarray binders of probe aEGFR, primary screen, biochemical, biotinylated probe, 635/667 nm fluorescence (AID 1097); conditions: higher = more signal;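 note: probe is a biotinylated anti-EGFR antibody binding compounds printed on slides; score combines fluorescence near 667 nm and signal to noise of each spot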

Sequence of Pro-neuregulin-1, membrane-bound isoform (Homo sapiens) (Q02297 whole entry, looked up, the tested form may be a part, canonical isoform): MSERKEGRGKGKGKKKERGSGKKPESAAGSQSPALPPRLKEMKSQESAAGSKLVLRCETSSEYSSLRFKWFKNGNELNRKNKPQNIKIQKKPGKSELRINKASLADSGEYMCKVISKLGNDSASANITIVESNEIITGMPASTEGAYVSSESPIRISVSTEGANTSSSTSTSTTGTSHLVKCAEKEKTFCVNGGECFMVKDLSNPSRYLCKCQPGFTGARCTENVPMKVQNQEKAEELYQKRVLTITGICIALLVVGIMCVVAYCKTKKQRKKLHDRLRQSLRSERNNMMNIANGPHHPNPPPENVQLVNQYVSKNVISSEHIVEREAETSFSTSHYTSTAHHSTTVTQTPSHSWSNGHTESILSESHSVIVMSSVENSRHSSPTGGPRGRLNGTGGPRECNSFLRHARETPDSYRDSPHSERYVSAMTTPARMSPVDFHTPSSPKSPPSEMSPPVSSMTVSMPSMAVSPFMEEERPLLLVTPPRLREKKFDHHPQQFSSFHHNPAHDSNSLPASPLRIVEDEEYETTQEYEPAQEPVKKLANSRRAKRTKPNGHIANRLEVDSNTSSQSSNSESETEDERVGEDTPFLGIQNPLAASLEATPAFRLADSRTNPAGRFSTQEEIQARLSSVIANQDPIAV
Sequence of Neurogenic locus notch homolog protein 3 (Homo sapiens) (Q9UM47 whole entry, looked up): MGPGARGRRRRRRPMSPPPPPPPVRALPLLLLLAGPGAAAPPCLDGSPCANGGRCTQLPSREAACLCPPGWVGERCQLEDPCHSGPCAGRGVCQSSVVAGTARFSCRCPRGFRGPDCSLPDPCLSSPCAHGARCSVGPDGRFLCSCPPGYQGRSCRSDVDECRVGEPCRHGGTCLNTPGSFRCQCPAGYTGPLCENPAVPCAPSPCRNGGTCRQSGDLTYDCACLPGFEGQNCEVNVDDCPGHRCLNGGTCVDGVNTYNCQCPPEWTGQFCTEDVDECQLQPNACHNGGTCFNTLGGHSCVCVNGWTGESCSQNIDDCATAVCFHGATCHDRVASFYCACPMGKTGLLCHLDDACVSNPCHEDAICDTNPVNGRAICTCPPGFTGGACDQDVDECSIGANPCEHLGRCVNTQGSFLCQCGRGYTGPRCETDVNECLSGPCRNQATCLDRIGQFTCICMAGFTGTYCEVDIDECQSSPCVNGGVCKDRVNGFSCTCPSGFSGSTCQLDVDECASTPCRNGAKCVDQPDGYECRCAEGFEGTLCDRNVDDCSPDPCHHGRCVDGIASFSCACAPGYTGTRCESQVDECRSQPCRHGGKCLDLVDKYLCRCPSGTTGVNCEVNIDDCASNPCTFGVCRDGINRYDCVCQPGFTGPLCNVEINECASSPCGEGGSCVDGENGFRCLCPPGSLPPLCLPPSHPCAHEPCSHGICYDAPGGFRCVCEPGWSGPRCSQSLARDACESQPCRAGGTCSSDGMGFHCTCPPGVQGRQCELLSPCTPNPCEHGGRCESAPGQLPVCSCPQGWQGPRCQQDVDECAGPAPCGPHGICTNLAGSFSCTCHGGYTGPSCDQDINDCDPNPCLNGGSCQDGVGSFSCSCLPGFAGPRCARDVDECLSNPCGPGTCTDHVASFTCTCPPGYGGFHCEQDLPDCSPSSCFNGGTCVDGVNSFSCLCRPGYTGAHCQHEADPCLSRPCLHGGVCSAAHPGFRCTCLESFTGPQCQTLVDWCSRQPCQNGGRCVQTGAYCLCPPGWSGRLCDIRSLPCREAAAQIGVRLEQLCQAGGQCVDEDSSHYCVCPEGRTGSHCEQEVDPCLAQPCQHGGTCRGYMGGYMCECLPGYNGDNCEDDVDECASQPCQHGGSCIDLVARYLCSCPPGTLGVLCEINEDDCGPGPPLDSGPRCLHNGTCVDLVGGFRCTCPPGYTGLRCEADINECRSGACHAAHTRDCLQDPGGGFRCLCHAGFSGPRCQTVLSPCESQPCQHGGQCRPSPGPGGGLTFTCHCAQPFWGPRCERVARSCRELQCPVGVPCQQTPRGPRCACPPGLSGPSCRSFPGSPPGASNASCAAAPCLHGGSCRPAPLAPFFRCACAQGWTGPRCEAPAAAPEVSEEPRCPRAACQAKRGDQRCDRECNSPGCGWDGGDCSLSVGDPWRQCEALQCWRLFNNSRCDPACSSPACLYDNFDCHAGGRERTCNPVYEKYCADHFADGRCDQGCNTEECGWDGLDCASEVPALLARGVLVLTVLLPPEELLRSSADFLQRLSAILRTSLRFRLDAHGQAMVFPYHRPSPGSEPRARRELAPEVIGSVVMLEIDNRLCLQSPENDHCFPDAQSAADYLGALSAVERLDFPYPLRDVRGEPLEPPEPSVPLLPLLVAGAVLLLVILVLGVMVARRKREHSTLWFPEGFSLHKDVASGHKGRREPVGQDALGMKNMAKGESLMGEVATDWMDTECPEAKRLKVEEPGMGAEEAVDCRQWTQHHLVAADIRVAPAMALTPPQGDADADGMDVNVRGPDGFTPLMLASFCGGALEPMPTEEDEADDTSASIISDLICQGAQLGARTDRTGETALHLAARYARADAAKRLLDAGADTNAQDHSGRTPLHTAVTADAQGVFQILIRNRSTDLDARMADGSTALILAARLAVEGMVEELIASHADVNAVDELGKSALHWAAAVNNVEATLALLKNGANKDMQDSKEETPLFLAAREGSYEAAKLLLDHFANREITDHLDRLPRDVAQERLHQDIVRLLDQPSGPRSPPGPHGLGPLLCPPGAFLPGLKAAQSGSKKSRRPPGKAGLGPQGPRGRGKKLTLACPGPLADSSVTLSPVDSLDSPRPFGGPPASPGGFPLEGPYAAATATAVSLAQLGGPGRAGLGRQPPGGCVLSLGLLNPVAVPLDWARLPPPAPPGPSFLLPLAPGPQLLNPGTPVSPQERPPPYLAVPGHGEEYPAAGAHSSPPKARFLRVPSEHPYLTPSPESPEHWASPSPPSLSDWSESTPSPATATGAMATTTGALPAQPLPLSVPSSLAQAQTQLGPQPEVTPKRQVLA
Sequence of Torsin-1A-interacting protein 2 (Homo sapiens) (Q8NFQ8 whole entry, looked up): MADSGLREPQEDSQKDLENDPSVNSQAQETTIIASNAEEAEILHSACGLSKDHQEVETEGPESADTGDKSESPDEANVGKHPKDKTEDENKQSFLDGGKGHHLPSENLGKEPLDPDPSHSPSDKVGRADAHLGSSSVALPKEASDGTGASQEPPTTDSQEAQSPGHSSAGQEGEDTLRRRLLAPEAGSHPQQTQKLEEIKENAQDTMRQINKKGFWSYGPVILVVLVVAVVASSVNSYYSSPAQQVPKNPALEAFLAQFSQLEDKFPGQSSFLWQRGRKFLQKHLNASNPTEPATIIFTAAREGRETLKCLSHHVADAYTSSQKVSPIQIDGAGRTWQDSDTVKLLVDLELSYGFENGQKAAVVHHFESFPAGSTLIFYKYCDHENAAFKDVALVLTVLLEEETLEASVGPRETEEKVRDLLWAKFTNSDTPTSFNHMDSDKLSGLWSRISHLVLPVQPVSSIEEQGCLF

Compound	composite z-score [1]	composite z-score [2]	composite z-score [3]	composite z-score [4]	composite z-score [5]	composite z-score [6]	composite z-score [7]	z-score [8]	composite z-score [9]	composite z-score [10]	composite z-score [11]	z-score [12]	z-score [13]	z-score [14]	composite z-score [15]	z-score [16]	composite z-score [17]	composite z-score [18]	composite z-score [19]	composite z-score [20]
CCOC(=O)c1ccc(NC(=O)O[C@H]2[C@H](OC(=O)Nc3ccccc3)[C@@H](OC(=O)Nc3ccccc3)[C@@H](OC)O[C@@H]2CO)cc1	0.181 and 0.179	0.791 and 0.936	0.211 and 0.164	1.01 and 1.18	1.59 and 1.44	1.46 and 1.3	1.33 and 1.43	1.13 (inactive) and 0.183 (inactive)	1.29 and 1.2	0.167 and 0.24	1.53 and 1.54	1.77 (inactive) and 1.97 (inactive)	1.07 (inactive) and 1.71 (inactive)	4.37 (inactive) and 7.27 (inactive)	3.22 and 3.23	-0.221 (inactive) and -1 (inactive)	0.244 and 0.0626	0.893 and 0.71	1.02 and 1.08	0.145 and 0.11
C=CCN(C(=O)C(c1cccs1)N(C(=O)/C=C\C(=O)O)c1c(Cl)cccc1CO)C(C)(C)C (stereo not given)	1.49 and 1.64	-1.2 and -1.76	-0.232 and -0.235	-1.69 and -1.27	-1.86 and -2.21	-0.732 and -1.05	-0.301 and -0.512	1.06 (inactive) and 1.34 (inactive)	-0.791 and -0.727	0.228 and -0.554	-0.971 and -0.911	-0.0947 (inactive) and -0.689 (inactive)	-0.588 (inactive) and -0.587 (inactive)	-0.351 (inactive) and -0.595 (inactive)	-0.586 and 0.277	-0.717 (inactive) and -1.18 (inactive)	0.0765 and 0.231	-3.47 and -2.85	-1.89 and -1.83	-0.309 and -0.338
O=C(NN=C1C[C@@H](O)[C@@H](O)[C@@H]2[C@@H]3C(=O)N(Cc4ccc5c(c4)OCO5)C(=O)[C@@H]3CC[C@H]12)OCc1ccccc1	-0.196	1.64	-0.025	-0.348	0.64	-1.21	-1.43	-0.0282 (inactive)	0.965	-0.387	1.15	0.48 (inactive)	-0.157 (inactive)	0.191 (inactive)	-0.815	1.01 (inactive)	-0.0047	0.707	-0.0259	-0.0828
CC(=O)OC[C@H]1O[C@H](C#CC(C)(C)C)C=C[C@@H]1OC(C)=O	-0.358	-0.159	-0.126	0.039	1.01	1.38	1.25	-0.259 (inactive)	0.454	0.164	0.975	-0.0789 (inactive)	-1.48 (inactive)	-0.589 (inactive)	1.3	0.459 (inactive)	-0.177	0.369	0.695	0.0168
C=CCN(CCCC)C(=O)C1N(CCCCCCO)C(=O)C2C(C(=O)O)C3C=CC21O3 (stereo not given)	1.42 and 1.34	-0.0373 and -0.98	-0.153 and -0.112	-0.0134 and -0.092	-2.57 and -2.12	-0.506 and 0.0117	0.796 and 1.46	0.591 (inactive) and 0.91 (inactive)	-1.41 and -0.957	-0.383 and -0.204	-0.448 and -0.52	0.0812 (inactive) and -0.104 (inactive)	0.496 (inactive) and -0.0666 (inactive)	-0.282 (inactive) and -0.642 (inactive)	-0.179 and 2.36	-0.909 (inactive) and -0.855 (inactive)	0.0397 and -0.0936	-3.5 and -2.6	-1.8 and -1.2	-0.485 and -0.356
CO[C@@H]1COC(=O)CC=C[C@H](C)COC(=O)[C@H](C)NC(=O)CC=C[C@H]1C	-0.563	1.75	-0.203	0.126	0.269	-0.557	-0.139	-0.87 (inactive)	-0.118	0.0505	1.38	1.19 (inactive)	1.04 (inactive)	1.25 (inactive)	-0.654	0.18 (inactive)	-0.235	1.68	0.438	-0.157
C=C[C@H](C)[C@@H](O)c1ccc(OCCO)cc1	0.535 and 0.672	-0.549 and -0.859	-0.215 and -0.188	-0.907 and -0.473	-1.9 and -0.991	-0.612 and 0.783	-0.0529 and 0.395	1.94 (inactive) and 2.3 (inactive)	-0.552 and -0.723	-0.204 and -0.0393	-0.269 and 0.62	-0.766 (inactive) and 0.227 (inactive)	-0.467 (inactive) and -0.537 (inactive)	-0.647 (inactive) and 0.024 (inactive)	-0.982 and 0.448	0.158 (inactive) and -0.18 (inactive)	-0.184 and -0.0816	-0.565 and -0.187	-0.956 and -0.773	-0.403 and -0.216
C[C@@]1([C@@H](NC(=O)Cc2ccccc2)c2ccc(-c3ccccc3)cc2)C[C@H]1C1CCCCC1	1.12 and 2.03 and -0.0771	0.528 and 0.149 and 0.36	0.611 and 0.674 and -0.218	0.602 and 0.59 and 0.392	0.866 and 0.815 and 0.536	1.41 and 0.96 and 0.841	0.911 and 0.56 and 0.909	-1.2 (inactive) and -0.806 (inactive) and 1.29 (inactive)	0.57 and 2.41 and 1.59	0.319 and 2.76 and -0.609	0.314 and 0.316 and 0.125	0.375 (inactive) and 0.029 (inactive) and 0.56 (inactive)	-6 (inactive) and -0.107 (inactive) and 1.45 (inactive)	-0.167 (inactive) and 0.998 (inactive) and 2.36 (inactive)	-0.331 and 2.71 and 2.97	-1.16 (inactive) and -0.413 (inactive) and -1.74 (inactive)	0.586 and 1.19 and -0.294	-0.0626 and -0.481 and -0.08	0.444 and 0.213 and 0.544	0.0843 and 0.812 and -0.116
